Screens as filed in PubChem.
The sample as a whole holds a higher share of hits than the screen did.
RMI-FANCM inh – RMI-FANCM interaction inhibition; Fluorescence polarization, RMI core complex with F-MM2 peptide; stronger effect = lower value; FP signal (polarization) at 33 µM; actives 0.58% (n = 70,000); in the data active means FP signal below about 40
Starred values were filed as active, the others as inactive; ! = not confirmed by another sample.

SMILES	RMI-FANCM inh
CC(C)(C)c1csc(CN2CCNCC2)n1	70
O=c1c2ccccc2[nH]c(=S)n1-c1ccc(C(F)(F)F)cc1	69
CN1C(=O)C(=Cc2cccs2)C(=O)N(C)C1=O	61
C[C@]12CC[C@H](O)CC1=CC[C@@H]1[C@@H]2CC[C@@]2(C)[C@H]1CC[C@]2(C)O	55
NCCc1cccc(O)c1	19*
O=C(COc1ccccc1F)N1CCN(Cc2nc3ccccc3[nH]2)CC1	61
COc1cc(CCN)ccc1O	57
CN1[C@@H]2CC(=O)C[C@H]1[C@H](O)C2	61
CC(C)(C)NCC(O)c1cc(Cl)c(N)c(Cl)c1 (stereo unspecified)	4*!
CSc1cccc2sc(N(CCN(C)C)C(=O)Cc3ccc(S(C)(=O)=O)cc3)nc12	100
CC[C@@]1(O)C[C@H](O[C@H]2C[C@H](N(C)C)[C@H](O)[C@H](C)O2)c2c(cc3c(c2O)C(=O)c2c(O)cccc2C3=O)[C@H]1C(=O)OC	79
CN(C)C(=O)Oc1cc(CSC(C)(C)C)nc(-c2cccs2)n1	43
Cc1noc(C)c1CCl	56
CC1=NCCc2c1[nH]c1cc(O)ccc21	64
COc1ccc(-c2csc(CN3CCN(C(=O)Cc4cccs4)CC3)n2)cc1	63
Cc1cc(C(=O)Nc2ccc(Cl)cc2C(=O)c2ccccc2)nn1C	72
Cc1cc(C)c2nc(N3CCNCC3)sc2c1	72
CC[C@@]1(O)C[C@H](O)c2c(cc3c(c2O)C(=O)c2c(O)ccc(O)c2C3=O)[C@H]1C(=O)OC	26*
C[C@H](Cc1ccc2c(c1)OC(C(=O)O)(C(=O)O)O2)NC[C@H](O)c1cccc(Cl)c1	47
CC[C@@H](CO)NC(=O)[C@@H]1C=C2c3cccc4c3c(cn4C)C[C@H]2N(C)C1	37
O=C(CN1C(=O)c2ccccc2S1(=O)=O)Nc1ccc(Cl)cc1C(=O)c1ccccc1Cl	57
NC(Cc1cc(O)c(O)cc1O)C(=O)O (stereo unspecified)	-4*
CC[C@@]1(O)C[C@H](O[C@H]2C[C@H](N(C)C)[C@H](O)[C@H](C)O2)c2c(cc3c(c2O)C(=O)c2c(O)ccc(O)c2C3=O)[C@H]1C(=O)OC	55
c1ccc(-n2cccc2-c2nc(N3CC3)nc(N3CC3)n2)cc1	106
Cc1ccc(C)c2sc(N3CCNCC3)nc12	74
CCN(CC)C(=O)N[C@H]1C=C2c3cccc4[nH]cc(c34)C[C@H]2N(C)C1	20*
CCN(CC)C(=O)N[C@@H]1C=C2c3cccc4[nH]cc(c34)C[C@H]2N(C)C1	47
Cc1[nH]c2ccccc2c1CCNCc1ccccn1	58
COc1c(CC=C(C)C)c2c(c3oc(=O)c(-c4ccc(O)cc4)c(O)c13)C=CC(C)(C)O2	13*
NC1CNC(=O)C1 (stereo unspecified)	66
